Luc counter: Kinase-Glo luciferase inhibition (counter-screen); Q27757; Kinase-Glo luciferase, ATP luminescence, 8 min; Potency, µM (highest dose often 38.3 µM), without a hit: top-dose activity change, negative = inhibition, actives largely listed as inhibitors; actives 0.28% (n = 200,000); also: % is scaled to controls: 0 for no effect and ±100 for the full control effect; nearly all actives have a fitted effect of over 60% in size
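Kinase-Glo luciferase light output from ATP and luciferin was measured with 10 uM ATP, within the enzyme's linear range. Buffer: 50 mM imidazole pH 7.2, 50 mM KCl, 7 mM MgCl2, 0.01% Tween 20, 0.05% BSA; luminescence read after 8 min at ambient temperature.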
FLuc counter: firefly luciferase modulation, counter-screen for miR-21 project. P08659. purified FLuc, Km substrates, luminescence inhibition. Potency, µM (series often up to 57.5 µM), for inactives: at the highest dose activity change, negative = inhibition, hits mostly inhibitors. actives 6.9% (n = 360,000). AID 588342;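 also: plate controls were vehicle for no effect and reference inhibitor for full effect; nearly all actives have a fitted effect of over 55% in size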
Target sequence (P08659 whole entry, looked up): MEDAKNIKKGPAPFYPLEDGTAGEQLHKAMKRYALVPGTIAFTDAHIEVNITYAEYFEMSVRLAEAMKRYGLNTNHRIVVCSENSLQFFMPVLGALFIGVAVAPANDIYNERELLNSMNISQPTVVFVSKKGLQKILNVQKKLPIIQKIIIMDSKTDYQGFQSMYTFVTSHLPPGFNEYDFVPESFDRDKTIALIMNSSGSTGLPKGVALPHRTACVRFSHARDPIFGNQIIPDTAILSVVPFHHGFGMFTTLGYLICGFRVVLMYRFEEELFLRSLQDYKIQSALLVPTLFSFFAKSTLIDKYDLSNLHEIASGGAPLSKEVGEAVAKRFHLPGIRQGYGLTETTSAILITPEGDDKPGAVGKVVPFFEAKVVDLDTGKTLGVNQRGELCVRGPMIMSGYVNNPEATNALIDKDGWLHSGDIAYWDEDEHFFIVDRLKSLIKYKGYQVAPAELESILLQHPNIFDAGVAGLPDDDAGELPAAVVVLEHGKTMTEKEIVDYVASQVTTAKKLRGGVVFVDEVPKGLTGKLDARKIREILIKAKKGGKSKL
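Purified P. pyralis luciferase, 10 nM final, with Km-level 10 uM D-luciferin and 10 uM ATP in 50 mM Tris acetate pH 7.5, 10 mM Mg acetate, 0.01% Tween-20, 0.05% BSA; 6-point qHTS titration about 60 µM downward; luminescence read.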
ELG1 genotoxic: inducers of genotoxicity in HEK293T ELG1-luciferase cells; actives 1.3% (n = 330,000); Potency, µM (series often up to 46 µM), without a hit: at the highest dose activity change, positive = activation, usual class: activators; HEK293T ELG1-luciferase reporter, luminescence, 16 h; also: % of control where 0% means no effect; nearly all actives have a fitted effect of over 60% in size
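Genotoxicity was scored as increased ELG1-luciferase reporter signal, measured by ONE-Glo luminescence (30 min, room temperature). Compound or vehicle exposure of the HEK293T reporter cells lasted 16 hr at 37°C.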
NPC1 promoter act: NPC1 promoter activation | actives 2.4% (n = 320,000) | Potency, µM (titrated, usually from 9.22 µM), for inactives: at the highest dose activation, most hits filed as activators | AID 485313 | Huh7 NPC1 promoter luciferase reporter, 24 h; also: % of control where 0% means no effect; nearly all actives have a fitted effect of over 60% in size
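Stably transfected Huh7 (NPC1 promoter→luciferase), 1500 cells/well in Opti-MEM + 10% FBS, 2 h settle, then compound 24 h at 37 °C. Luminescence after 10 min with Amplite reagent.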
Rab9 prom act: activators of Rab9 promoter | Huh7 Rab9 promoter-luciferase reporter, luminescence, 24 h | Potency, µM (series often up to 9.22 µM), for the others: at the highest dose activation, negative = inhibition, usual class: activators | actives 2.8% (n = 320,000); also: % of control where 0% means no effect; nearly all actives have a fitted effect of over 60% in size
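Quantitative HTS format; Huh7 Rab9-luciferase reporter cells (1500/well) receive compound 2 h post-plating, incubate 24 h at 37 °C, then get luciferase reagent for 10 min before luminescence reading.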
SMN2 splice enh: increases expression of the SMN2 splice variant; Potency, µM (doses to about 46.1 µM), inactives show at the highest dose activity change, positive = activation, most hits filed as activators; actives 2.8% (n = 210,000); HEK293 SMN2-luciferase splicing reporter, luminescence, 30-36 h; also: % of control where 0% means no effect; nearly all actives have a fitted effect of over 55% in size
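qHTS luciferase splicing reporter: luminescence rises when SMN2 exon 7 is included in transfected HEK293 cells. Compound exposure lasted 30-36 h at 37C, with 4.5 mM final sodium butyrate as control, followed by a ONE-Glo read.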
Active calls of the source: *; ? = inconclusive; . = not tested or not shown; [ ] = another dose, or the depositor's remark. A selection: hits, their analogues and other compounds. The true share with any hit is near 7.5%. Calls follow the shape of the dose curve; as a rule, active = well fitted curve in the direction sought with a large enough effect; inconclusive = small, poorly fitted or top-dose-only effect, or another doubt; inactive = no such curve, though single readings can be large; an effect the other way counts as inactive or inconclusive. Potency is read from the fitted curve at half-maximal effect.

SMILES | Luc counter | FLuc counter | ELG1 genotoxic | NPC1 promoter act | Rab9 prom act | SMN2 splice enh
COCCN(CCOC)Cc1c(O)ccc2c1O/C(=C\c1ccc(C)o1)C2=O | . | ? | -1.1% | -1.5% | -2.3% | .
Cc1ccc2nc(-c3ccccc3)cc(C(=O)N3CCN(S(=O)(=O)c4c(C)noc4C)CC3)c2c1 | . | 5.36µM* | -7.0% | 4.8% | 6.3% | .
COc1ccc(C(=O)Cc2cc3cccc(OC)c3oc2=O)cc1 | . | ? | 12.6% | 27.7% | -5.1%[1.84 µM] | .
Cc1ccc(O)c(C=Nc2cc(C)ccc2O)c1 | -1.2% | -6.8% | -0.1% | -0.4% | 0.3% | 16.7%
O=C(NCc1ccccc1)Nc1cccn(Cc2ccccc2)c1=O | -1.7% | 10.7µM* | -1.9% | 1.0% | -6.7% | -18.5%
CCOc1ccc2nc(NC(=O)C3CCCO3)sc2c1 (stereo not drawn) | -1.7% | -1.4% | 2.0% | -6.1% | -7.3% | .
O=C(CSc1nc(-c2ccccc2)c(-c2ccccc2)o1)NCCCO | . | -1.7% | -1.6% | 0.2% | -0.7% | .
CN(CC(=O)Nc1ccc(F)c(F)c1F)C(=O)c1ccc(=O)[nH]c1 | . | 4.26µM* | 4.61µM* | 0.891µM* | 1.12µM* | .
Cc1cccc(CNC(=O)Cn2nc(C)c3nn(-c4ccc(Cl)cc4)c(C)c3c2=O)c1 | . | 5.0% | . | . | . | .
CC1=CC(=O)OC1Cc1ccc2ccccc2n1 (stereo not drawn) | ? | . | . | . | . | 5.8%
CCN1CCn2c3c(c4cccc(C)c42)CCCC31 (stereo not drawn) | . | 12.8% | -2.9% | -6.4% | 1.1% | .
Cc1ccc2nc(/C(C#N)=C/c3cccc(Br)c3)[nH]c2c1 | . | ? | . | . | . | -3.4%
Cc1c(C)n(C)c2ccc(C(=O)NCCCN3CCCC3)cc12 | . | 0.2% | 6.5% | -0.8% | -8.7% | .
Cc1ccccc1Cn1c2ccccc2c2cnn(CC(=O)NCCCc3ccccc3)c(=O)c21 | . | -0.4% | . | . | . | 4.8%
Nc1c(C(=O)N2CCCC2)sc2nc3c(cc12)CCCCCC3 | 0.5% | ? | 13.9% | 3.16µM* | 3.98µM* | 14.1µM*
O=C(Nc1ccncc1)Nc1ccc(Cl)cc1 | . | 21.3µM* | 14.4% | 21.8% | 6.2% | .
CCOC(=O)c1ccc(Nc2cc(-c3ccccc3)nc(C)n2)cc1 | . | -6.7% | . | . | . | .
O=C(NCCNC(=O)c1ccco1)c1ccc(F)cc1 | 3.2% | -1.4% | 0.9% | 0.3% | 8.5% | -2.8%
CC(C)(C)c1ccc(OCCOCCn2c(-c3ccc(Cl)cc3)nc3ccccc3c2=O)cc1 | . | -7.1% | . | . | . | 9.4%
COc1ccc(C(=O)N=c2sc3ccccc3n2C)cc1 | -25.3% | 1.69µM* | ? | 3.16µM* | 2.51µM* | 2.51µM*
O=C(CCc1nc2ccccc2s1)N1CCN(c2ccccc2)CC1 | 1.6% | 3.1% | -12.1% | 6.0% | -2.5% | 12.4%
COc1ccccc1-c1ccc(SCc2ccccc2)nn1 | -0.6% | 13.5µM* | -0.2% | 26.5% | ? | 29.6%
O=C(NCc1ccccc1)Nc1cccn(Cc2ccc(F)cc2)c1=O | 2.1% | ? | 0.4% | 0.2% | -3.2% | -47.9%
COc1cccc2cc(C(=O)N(Cc3ccccc3)CC3CCCO3)c(=O)oc12 (stereo not drawn) | 2.8% | -5.2% | 1.3% | 0.2% | 0.7% | 1.4%
CN(C(=O)COC(=O)CNC(=O)c1sc2ccccc2c1Cl)c1ccccc1 | 2.4% | ? | -1.3% | -0.5% | -0.2% | 8.0%
CC(=O)Nc1cccc(C(=O)/C=C/c2cccs2)c1 | -2.1% | 13.5µM* | 0.3% | 23.2% | ? | 8.2%
N#C/C(=C\c1ccc(OC(=O)c2ccc(Cl)s2)cc1)c1nc2ccccc2[nH]1 | 2.3% | -2.2% | ? | 20.7% | ? | 17.8µM*
C/C(=N/NC(=O)c1ccc(Br)o1)c1cccc(NC(=O)c2ccc(C)o2)c1 | 0.2% | 10.7µM* | -2.3% | 0.9% | 12.8% | 13.1%
O=C(NC1CCCCC1)c1cc(-c2ccc(F)cc2)on1 | . | -9.0% | 15.8% | 1.41µM* | 3.16µM* | .
O=C1CN(c2ccccc2)C(=S)N1C(=O)c1ccccc1 | . | 23.9µM* | ? | ? | 3.98µM* | .

Bioassay records: PubChem BioAssay, National Center for Advancing Translational Sciences (NCATS)
